# The panel holds about 83,000 compounds, 20% with a hit somewhere; the sample as a whole holds those more often.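 Single-concentration screen, 48 h exposure, 96-well plates. Endpoint: percent growth. Below 10 = active.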 Values without a mark were called inactive. Calls of active or inactive are those of the source.
# Tests used:
# Assay in all cases: NCI-60 one-dose screen, 48 h (100 = growth as untreated, 0 = no growth, -100 = all killed)
# Conditions in all cases: 10 µM unless noted
# SR leukemia = system: SR leukemia
# RPMI-8226 leukemia = system: RPMI-8226 leukemia
# OVCAR-8 ovarian = system: OVCAR-8 ovarian
# OVCAR-5 ovarian = system: OVCAR-5 ovarian
# OVCAR-4 ovarian = system: OVCAR-4 ovarian
# SK-OV-3 ovarian = system: SK-OV-3 ovarian
# IGROV1 ovarian = system: IGROV1 ovarian
# HS 578T breast = system: HS 578T breast
# NCI/ADR-RES ovarian = system: NCI/ADR-RES ovarian
Structure (SMILES),growth (SR leukemia),growth (RPMI-8226 leukemia),growth (OVCAR-8 ovarian),growth (OVCAR-5 ovarian),growth (OVCAR-4 ovarian),growth (SK-OV-3 ovarian),growth (IGROV1 ovarian),growth (HS 578T breast),growth (NCI/ADR-RES ovarian)
N#C/C(=C\c1cccc2c1OCO2)C(=O)Nc1sc2c(c1C#N)CCCC2,90.3%,101%,105%,101%,108%,98.5%,100%,102%,106%
O=C1C(N2CCN(c3ccccc3)CC2)=C(Cl)C(=O)c2ncccc21,3.69% (active),35.5%,73.5%,107%,66%,91.5%,70%,79.8%,77%
O=C(N/N=C\c1ccc(F)cc1)c1ccc2nc(-c3ccc(Br)cc3)[nH]c2c1,41.3%,63.5%,27.4%,63.3%,12.5%,90.9%,3.87% (active),36.1%,68.2%
Cc1cc(=O)oc2cc(OCCCOc3ccc(/C=C/C(=O)Nc4ccc(Br)cc4)cc3)ccc12,51.8%,75.6%,83.9%,95.4%,105%,98.2%,72.7%,76.3%,64.6%
O=C1[C@@H]2Cc3c([nH]c4ccccc34)[C@H](c3ccc(Br)cc3)N2C(=O)CN1C1CCN(Cc2c(Cl)cccc2Cl)CC1,91.7%,79.9%,94.6%,99.4%,86.2%,86.7%,84.7%,90.1%,90.9%
CS(=O)(=O)c1nccc(-c2c(-c3cccc(OCc4ccc(Cl)c(C(F)(F)F)c4)c3)nc3sccn23)n1,9.33% (active),-16.8% (active),99.3%,101%,71.9%,104%,34.1%,41.1%,98.2%
O=c1c2ccccc2cc2n1CCN=C2c1ccccc1,93.6%,99.2%,101%,108%,97.7%,103%,116%,92.6%,99.7%
Brc1cc(-c2cc(-c3ccc4c(c3)OCCO4)[nH]n2)cs1,14.2%,29.9%,51.8%,75.8%,83.5%,62.5%,50.8%,61.1%,17.4%
O=c1c2cc(-c3ccc(F)cc3F)ccc2n(O)c(=O)n1-c1cccc(C(F)(F)F)c1,-0.936% (active),-19.1% (active),12%,42.3%,31.7%,-14.5% (active),21.2%,-0.801% (active),3.16% (active)
O=C1c2ccccc2C23C(=C(c4cncnc4)c4ccccc42)CCCN13 (centres undefined),96.1%,103%,104%,96.5%,93.3%,118%,107%,95%,103%
C/C(=N\NC(=O)/C=C/CC(=O)O)c1nnn(-c2ccc([N+](=O)[O-])cc2)c1C,95.4%,101%,101%,108%,106%,106%,103%,116%,102%
